Rows were chosen to be rich in hits. Some 0.99% of all compounds tested hit in one or more screens of this group.
TRPV1 potentiator – human TRPV1 potentiation. potentiation, % at 8.33 µM. AID 540277. TRPV1-expressing cells, Fluo-8 calcium influx, capsaicin EC20 potentiation. 320,000 tested, 0.02% active. Q8NER1; in the data active means potentiation above about 80%; inconclusive means between about 30% and that limit; further: 0% is about no effect
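Fluo-8 calcium influx in TRPV1-expressing cells, kinetic read (ex 480/em 520 nm). Compound added and read 3 min for agonist activity, followed by capsaicin at EC20 final and 2 min further read for enhancement.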
TRHR ag – TRH receptor (human) agonism. AID 493084. TRHR cells, calcium flux fluo-8, FDSS agonist mode. 360,000 tested, 0.18% active. activation, % at 2 µM; in the data active means activation above about 30%; further: 0% is about no effect
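Steps: seed TRHR cells overnight; add fluo-8 no-wash Ca dye, RT 30 min–1.5 h; record 10 s baseline; pin-transfer compounds; monitor fluorescence 1 cycle/s for the agonist window. Calcium increases flag candidate agonists.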
TRPV1 ag – agonists of human vanilloid receptor 1 (TRPV1). TRPV1-expressing cells, Fluo-8 calcium influx, agonist mode. activation, % at 8.33 µM. 320,000 tested, 0.19% active. AID 540275; in the data active means activation above about 80%; inconclusive means between about 30% and that limit; further: 0% is about no effect
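Fluo-8 calcium influx in TRPV1-expressing cells, kinetic read (ex 480/em 520 nm). Compound added and read 3 min for agonist activity, followed by capsaicin at EC20 final and 2 min further read for enhancement.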
TRPML1 inh – blocks the human TRPML1 channel; Q9GZU1; TRPML1-inducible cells, Ca2+ dye fluorescence, FDSS; stronger effect = lower value; inhibition of EC80 agonist-evoked calcium signal; activity change, negative = inhibition, % (test concentration not listed); 390,000 tested, 0.02% active; AID 624415; in the data active means activity change below about -50%; inconclusive means between about -30% and that limit;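 further: stimulus is agonist 54-4 at its EC80 concentration; on the % scale 0 is the no-effect control and ±100 the full control effect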
Target sequence (Q9GZU1 whole entry, looked up): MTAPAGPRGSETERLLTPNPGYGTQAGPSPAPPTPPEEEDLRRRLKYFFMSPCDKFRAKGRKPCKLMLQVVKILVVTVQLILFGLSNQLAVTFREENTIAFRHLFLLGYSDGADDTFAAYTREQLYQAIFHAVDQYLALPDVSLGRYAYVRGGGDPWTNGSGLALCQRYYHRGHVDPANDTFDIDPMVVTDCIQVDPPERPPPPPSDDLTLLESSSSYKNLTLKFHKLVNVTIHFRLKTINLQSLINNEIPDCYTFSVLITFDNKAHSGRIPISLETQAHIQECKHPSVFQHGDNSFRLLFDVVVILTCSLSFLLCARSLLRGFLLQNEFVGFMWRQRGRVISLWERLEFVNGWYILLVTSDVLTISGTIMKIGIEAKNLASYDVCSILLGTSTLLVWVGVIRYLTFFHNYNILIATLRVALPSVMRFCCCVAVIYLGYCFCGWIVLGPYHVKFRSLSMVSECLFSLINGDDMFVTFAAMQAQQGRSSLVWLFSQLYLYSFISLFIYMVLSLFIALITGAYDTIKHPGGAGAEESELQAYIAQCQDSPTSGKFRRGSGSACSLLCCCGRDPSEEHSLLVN
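Tet-induced TRPML1-DL cells loaded with Ca8 no-wash calcium dye were read kinetically on FDSS. Compound addition was followed by EC80 agonist 54-4 (4 uM final); inhibition was read over 110 s.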
TRHR enhancer – allosteric enhancers of human TRH receptor. TRHR cells, fluo-8 calcium fluorescence, EC20 TRH enhancement. enhancement, % at 2 µM. P34981. 360,000 tested, 0.66% active; in the data active means enhancement above about 30%; further: 0% is about no effect
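TRHR-expressing cells loaded with fluo-8 calcium dye were read kinetically (ex 480/em 530) during compound addition, then stimulated with an EC20 of TRH (10 nM final). Enhancement of the Gq-mediated intracellular calcium response was scored.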
TRPML1 ag – activates the human TRPML1 channel; Q9GZU1; TRPML1-expressing cells, Ca2+ dye fluorescence, FDSS; activation, % (concentration not given with the values); 410,000 tested, 0.12% active; AID 624414; in the data active means activation above about 50%; inconclusive means mostly about 30% to 49%; further: 0% is about no effect
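Cells: TRPML1-DL, 1X Tet inducer, ~16 h at 37 degrees C/5% CO2. Dye: ABD Ca8 no-wash + quencher, 45-90 min RT. Read: 10 s baseline, compound add, 110 s agonist phase; 54-4 EC80 (4uM final), 110 s antagonist phase.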
The depositor's hits bear a star.

For O=C(OCc1c(Cl)nc2sccn12)c1cc2c(s1)CCCC2 the results were TRPV1 potentiator 3, TRHR ag 0, TRPV1 ag 2, TRPML1 inh 37, TRHR enhancer 33* and TRPML1 ag 0.
Screening CCCCNC(=S)N1CCN(C(c2ccccc2)c2ccccc2)CC1 returned TRPV1 potentiator 7, TRHR ag 11, TRPV1 ag 81*, TRPML1 inh 22, TRHR enhancer -3 and TRPML1 ag 1.
For COc1ccccc1CNC(=O)c1cnc2c(-c3ccccc3)c(C)nn2c1C the results were TRHR ag 0, TRPML1 inh 6, TRHR enhancer 4 and TRPML1 ag 1.
For Cc1ccc(Nc2cc(C)nc(NCc3ccccc3)n2)cc1 the results were TRPV1 potentiator -6, TRHR ag 6, TRPV1 ag 28, TRPML1 inh 22, TRHR enhancer 32* and TRPML1 ag -1.
COC(=O)c1ccc(C(=O)OC)c(NC(=O)CN(C)Cc2ccccc2)c1 was read as TRPV1 potentiator -14, TRHR ag 1, TRPV1 ag inconclusive, TRPML1 inh 6, TRHR enhancer 31* and TRPML1 ag 1.
`CC(=O)N1CCOc2ccc(S(=O)(=O)N3CCC(C)CC3)cc21` gave TRPV1 potentiator 15, TRHR ag -1, TRPV1 ag -3, TRPML1 inh -59*, TRHR enhancer -4 and TRPML1 ag 0.
For O=C(Nc1ccc(Cl)cc1)c1cc2c(Cl)nc3ccccc3c2s1 the results were TRHR ag 1, TRPML1 inh 17, TRHR enhancer 48* and TRPML1 ag 0.
`O=C(Cc1nnc(CNC(=O)c2ccccc2)o1)Nc1cc(C(F)(F)F)ccc1Cl` gave TRHR ag 0 and TRHR enhancer 0.
`CCn1cc(C(=O)OCC(=O)Nc2ccc(C)c(Cl)c2)c(=O)c2ccc(C)nc21` gave TRHR ag 0, TRPML1 inh 14, TRHR enhancer -2 and TRPML1 ag -1.
Screening Cc1cccc(N2C(=O)c3cccc4c(N(C)CCO)ccc(c34)C2=O)c1 returned TRPV1 potentiator 0, TRHR ag -1, TRPV1 ag 1, TRPML1 inh -1, TRHR enhancer -4 and TRPML1 ag 77*.
Screening O=C(N/N=C\c1ccc2c(c1)OCO2)c1ccco1 returned TRPV1 potentiator -7, TRHR ag 0, TRPV1 ag 12, TRPML1 inh 25, TRHR enhancer 1 and TRPML1 ag 0.
`O=C(Cn1cc(C(F)(F)F)ccc1=O)N1CCN(S(=O)(=O)c2ccccc2)CC1` gave TRPV1 potentiator 13, TRHR ag -1, TRPV1 ag 0, TRPML1 inh 29, TRHR enhancer 40* and TRPML1 ag 1.
`Cc1[nH]c2ccccc2c1C(=O)C(=O)NC1CC1` gave TRPV1 potentiator -3, TRHR ag 2, TRPV1 ag 82*, TRPML1 inh 5, TRHR enhancer 6 and TRPML1 ag 0.
For Cc1nc2c(cnn2-c2ccccc2Cl)c(=O)n1-c1ccc(C(C)C)cc1 the results were TRPV1 potentiator inconclusive, TRHR ag 1, TRPV1 ag 0, TRPML1 inh -11, TRHR enhancer -2 and TRPML1 ag 94*.
`COc1cccc(CN(Cc2ccco2)C(c2ccc(F)cc2)c2nnnn2C(C)(C)C)c1` (configuration not stated) gave TRPV1 potentiator 1, TRHR ag -1, TRPV1 ag 1, TRPML1 inh -4, TRHR enhancer -4 and TRPML1 ag 106*.
`CC(C)(C)n1nnnc1C(c1ccccc1F)N(Cc1ccco1)CC1CCCO1` (configuration not stated) gave TRPV1 potentiator -9, TRHR ag 0, TRPV1 ag inconclusive, TRPML1 inh 3, TRHR enhancer 0 and TRPML1 ag 66*.
O=C(Nc1ccc(F)cc1)/C(Cl)=C/c1ccccc1 was read as TRPV1 potentiator -1, TRHR ag -1, TRPV1 ag 83*, TRPML1 inh 27, TRHR enhancer -5 and TRPML1 ag 2.
Screening CC(=O)N1c2ccccc2CC1C(=O)N1CCN(c2cccc(C)c2C)CC1 (configuration not stated) returned TRHR ag -1, TRPML1 inh 12, TRHR enhancer -3 and TRPML1 ag 1.
CC(C)(C)OC(=O)Cc1nnc(-c2cc3ccccc3[nH]2)s1 was read as TRHR ag 1 and TRHR enhancer -3.
For C/C(CC(=O)Nc1ccc2c(c1)OCCO2)=N\NC(=O)COc1ccccc1 the results were TRPV1 potentiator 6, TRHR ag 0, TRPV1 ag -1, TRPML1 inh -13, TRHR enhancer 37* and TRPML1 ag -2.
For C[C@@H]1[C@H](c2ccccc2)OCCS(=O)(=O)N1Cc1ccccc1F the results were TRPML1 ag -1.
O=C(N/N=C\c1c(O)ccc2ccccc12)c1cncc(Br)c1 was read as TRPV1 potentiator -24, TRHR ag 105*, TRPV1 ag inconclusive, TRPML1 inh 2, TRHR enhancer 38* and TRPML1 ag inconclusive.
Screening CCC(C)c1ccc(NC(=O)c2ccco2)cc1 (configuration not stated) returned TRPV1 potentiator 6, TRHR ag -1, TRPV1 ag 82* and TRHR enhancer 0.
Screening COc1ccc(NC(=O)c2cc(OC)c(OC)c(OC)c2Br)cc1OC returned TRPV1 potentiator -2, TRHR ag 0, TRPV1 ag -4, TRPML1 inh 11, TRHR enhancer 39* and TRPML1 ag 1.
For CCN(CCN(C)Cl)/[N+]([O-])=N/Oc1ccc([N+](=O)[O-])cc1[N+](=O)[O-] the results were TRPML1 inh -21 and TRPML1 ag 1.
For N=C1/C(=C\c2coc3ccccc3c2=O)C(=O)N=C2SC=CN12 the results were TRPV1 potentiator 0, TRHR ag 199*, TRPV1 ag inconclusive, TRPML1 inh -7, TRHR enhancer 53* and TRPML1 ag 72*.
Screening NC(N)=NCCC[C@H](NC(=O)CNC(=O)c1ccccc1)C(=O)Nc1cc(C(F)(F)F)ccc1Cl returned TRHR ag -2 and TRHR enhancer 1.
`O=C(O)c1ccccc1-c1ccc(/C=C/c2cc(C(F)(F)F)[nH]c(=O)n2)o1` gave TRPV1 potentiator -22, TRHR ag 33*, TRPV1 ag inconclusive, TRPML1 inh 24, TRHR enhancer -4 and TRPML1 ag inconclusive.
Screening O=C(CN1C(=O)COc2ccc(S(=O)(=O)NC3CCCC3)cc21)Nc1ccc(Cl)cc1F returned TRHR ag 1, TRPML1 inh -3, TRHR enhancer -7 and TRPML1 ag 2.
